Assay outcomes: PubChem, National Center for Advancing Translational Sciences (NCATS)
JMJD2A Tudor – inhibitors of human JMJD2A Tudor domain; Potency, µM (top dose mostly 114 µM), usual class: inhibitors; O75164; hit rate 4.4% among 390,000; AlphaScreen JMJD2A-Tudor / H3K4me3 peptide binding; further: nearly all actives have a fitted effect of over 50% in size
Sfp inh – blocks B. subtilis Sfp PPTase activity; Potency, µM, most hits filed as inhibitors; hit rate 3.5% among 310,000; Biochemical Sfp PPTase activity, qHTS;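 further: the enzyme is Sfp with the accession as filed and its product quenches rhodamine fluorescence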
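Compounds were incubated with enzyme (final 15 nM) for 15 min at room temperature before substrate addition started the reaction. Fluorescence at 525 nm excitation, 598 nm emission was recorded immediately and after 30 minutes.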
PLK1 PBD block – PLK1 (human) polo-box domain binding inhibition; Plk1 PBD binding of FITC phosphopeptide, fluorescence polarization; Potency, µM, most hits filed as inhibitors; hit rate 2.8% among 360,000; AID 720504; further: series mostly up to about 57 µM; nearly all actives have a fitted effect of over 65% in size
BAZ2B inh – blocks human BAZ2B; hit rate 4.4% among 360,000; Potency, µM (top dose mostly 114 µM), usual class: inhibitors; AlphaScreen BAZ2B-H3K14Ac peptide displacement; further: nearly all actives have a fitted effect of over 60% in size
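Compounds, titrated to a top concentration of 110 uM, were incubated 30 min at room temperature with preformed BAZ2B/acetyl-K14 H3 peptide complex (50 nM each). Proximity signal was measured by AlphaScreen after 20 min with beads.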
G9a block – G9a (human) methyltransferase inhibition; Q96KQ7; G9a H3K9 monomethylation, AlphaScreen, 2 h; Potency, µM (titrated, usually from 102 µM), most hits filed as inhibitors; hit rate 8.8% among 350,000; further: nearly all actives have a fitted effect of over 75% in size
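Quantitative HTS format: methyltransferase activity on a biotin-tagged H3K9 peptide is measured by AlphaScreen, using a rabbit anti-monomethyl-H3K9 antibody with streptavidin donor and anti-IgG acceptor beads. Final levels are 20 nM enzyme, 500 nM peptide, 20 uM SAM; 2 h RT.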
HP1b binding inh – blocks HP1-beta chromodomain binding to methylated histone tails | hit rate 0.56% among 390,000 | AID 540317 | Potency, µM (doses to about 114 µM), usual class: inhibitors | AlphaScreen HP1-beta / biotin-H3K9me3 peptide binding; further: nearly all actives have a fitted effect of over 70% in size
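HP1-beta protein (50 nM final) preincubated 30 min at room temperature with biotinylated H3(1-18)K9me3 peptide (50 nM) in PBS pH 7.4, 0.01% Tween-20, then compound added for 30 min. AlphaScreen streptavidin donor/nickel chelate acceptor beads (10 ug/mL final), 30 min dark, luminescence read.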
JMJD2E inh-1 – inhibitors of human JMJD2E demethylase, 8HQ series round 1; shares compounds with BAZ2B inh; JMJD2E demethylase, FDH-coupled NADH fluorescence; Potency, µM (series often up to 57 µM), actives largely listed as inhibitors; hit rate 89% among 130
JMJD2E inh-2 – confirmation of inhibitors of human JMJD2E demethylase; shares compounds with JMJD2A Tudor; Recombinant JMJD2E, FDH-coupled NADH fluorescence (FDH is formaldehyde dehydrogenase); Potency, µM (series often up to 56.8 µM), actives largely listed as inhibitors; hit rate 93% among 140; AID 2677
FDH counter – counter-screen for JMJD2E inhibitors: Pseudomonas putida formaldehyde dehydrogenase; FDH enzyme assay, NADH fluorescence kinetic; shares compounds with JMJD2A Tudor; Potency, µM (titrated, usually from 56.7 µM), hits mostly inhibitors; hit rate 10% among 140
JMJD2E MALDI inh – blocks demethylation by human JMJD2E in a MALDI-TOF-MS assay. recombinant JMJD2E demethylation, MALDI-TOF-MS. Potency, µM, actives largely listed as inhibitors. shares compounds with JMJD2A Tudor. AID 2688. hit rate 90% among 45;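 active means compounds whose IC50 for blocking JMJD2E demethylation is below 100 µM; inconclusive means dose dependent effect but IC50 above 100 µM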
Of the large screens only hits and unclear results are named; the others gave an inactive call (follow-up assays come after a bar, where shown). Shown are actives, neighbours in structure and some others; about 12% of the full set was active somewhere. Unless noted, the call rests on the fitted dose curve; in most records, active means well fitted curve in the direction sought with a large enough effect; inconclusive means small, poorly fitted or top-dose-only effect, or another doubt; inactive means no such curve, though single readings can be large; an effect the other way counts as inactive or inconclusive.

C=C1C[C@@]23CC[C@H]4[C@@](C)(CCC[C@@]4(C)C(=O)OC4OC(CO)C(O)C(O)C4O)[C@@H]2CC[C@]1(OC1OC(CO)C(O)C(O)C1OC1OC(CO)C(O)C(O)C1O)C3 (stereo partly specified)	none (no result: JMJD2A Tudor, Sfp inh, PLK1 PBD block, BAZ2B inh, HP1b binding inh)
Oc1cc(-c2cccnc2)cc2cccnc12	JMJD2A Tudor 25µM, BAZ2B inh 3.2µM (no result: Sfp inh, PLK1 PBD block) | JMJD2E inh-1 5.6µM | JMJD2E inh-2 5.6µM | FDH counter inactive
Oc1cccc2cc(-c3ccccc3)cnc12	none (no result: JMJD2A Tudor, Sfp inh, PLK1 PBD block, BAZ2B inh, G9a block, HP1b binding inh) | JMJD2E inh-1 16µM | JMJD2E inh-2 16µM | FDH counter inactive
NC(=O)c1cccc([N+](=O)[O-])c1	none (no result: Sfp inh)
Oc1ccc(CNc2cccnc2)c2cccnc12	JMJD2A Tudor 22µM (no result: Sfp inh, PLK1 PBD block, BAZ2B inh, G9a block, HP1b binding inh) | JMJD2E inh-1 6.5µM | JMJD2E inh-2 13µM | FDH counter inactive | JMJD2E MALDI inh 26
Oc1cccc2cc(N3CCCC3)cnc12	none (no result: JMJD2A Tudor, Sfp inh, PLK1 PBD block, BAZ2B inh, G9a block, HP1b binding inh) | JMJD2E inh-1 18µM | JMJD2E inh-2 18µM | FDH counter inactive
Cc1cc(C)cc(OC2CCCCC2NS(=O)(=O)c2ccccc2)c1 (stereo unspecified)	none
Oc1c(CNc2ccccc2)cc(COCc2ccccc2)c2cccnc12	BAZ2B inh 50µM (no result: Sfp inh, PLK1 PBD block) | JMJD2E inh-1 11µM | JMJD2E inh-2 7.9µM | FDH counter inactive
Oc1cc(NCCN2CCOCC2)cc2cccnc12	JMJD2A Tudor 22µM, BAZ2B inh 2.8µM, G9a block inconclusive (no result: Sfp inh, PLK1 PBD block) | JMJD2E inh-1 inconclusive | JMJD2E inh-2 18µM | FDH counter inactive | JMJD2E MALDI inh 26
Oc1cc(Nc2ccccc2)cc2cccnc12	JMJD2A Tudor inconclusive, BAZ2B inh inconclusive (no result: Sfp inh, PLK1 PBD block) | JMJD2E inh-1 inconclusive | JMJD2E inh-2 inconclusive | FDH counter inactive
O=C(CN1C(=O)/C(=C/c2ccccc2)SC1=S)Nc1cccnc1	BAZ2B inh inconclusive
CN1CCN(c2cc(-c3cc(O)c4ncccc4c3)ccn2)CC1	JMJD2A Tudor 25µM, BAZ2B inh 7.9µM (no result: Sfp inh, PLK1 PBD block) | JMJD2E inh-1 16µM | JMJD2E inh-2 16µM | FDH counter inactive
O=[N+]([O-])c1ccccc1NCc1ccc(O)c2ncccc12	JMJD2A Tudor inconclusive (no result: Sfp inh, PLK1 PBD block, BAZ2B inh, G9a block, HP1b binding inh) | JMJD2E inh-1 4.5µM | JMJD2E inh-2 10µM | FDH counter inactive | JMJD2E MALDI inh 12
COC(=O)c1ccc(OC(C)=O)c2ncccc12	none (no result: JMJD2A Tudor, Sfp inh, PLK1 PBD block, BAZ2B inh, G9a block, HP1b binding inh) | JMJD2E inh-1 13µM | JMJD2E inh-2 14µM | FDH counter inactive
CCc1ccc(OCC(=O)OC(C)C(=O)Nc2ccc(Cl)cn2)cc1 (stereo unspecified)	none (no result: Sfp inh)
Oc1cccc2cc(Nc3ccccc3)cnc12	none (no result: JMJD2A Tudor, Sfp inh, PLK1 PBD block, BAZ2B inh, G9a block, HP1b binding inh) | JMJD2E inh-1 10µM | JMJD2E inh-2 10µM | FDH counter inactive
CN1CCN(C(=O)c2cccc(-c3cc(O)c4ncccc4c3)c2)CC1	JMJD2A Tudor 50µM, BAZ2B inh 13µM (no result: Sfp inh, PLK1 PBD block) | JMJD2E inh-1 16µM | JMJD2E inh-2 16µM | FDH counter inactive
Cc1nn(C)c2c1c(-c1ccccc1)cc(=O)n2CC(=O)NC(C)C	none (no result: Sfp inh, PLK1 PBD block)
CCCC(=O)Nc1nc(-c2ccc3c(c2)CCN3S(C)(=O)=O)cs1	none
Oc1ccc(CNc2cccc(C(F)(F)F)c2)c2cccnc12	BAZ2B inh 22µM, G9a block 1.4µM (no result: JMJD2A Tudor, Sfp inh, PLK1 PBD block, HP1b binding inh) | JMJD2E inh-1 7.9µM | JMJD2E inh-2 7.9µM | FDH counter inactive
CC(=O)N1CCCc2cc(S(=O)(=O)N3CCCC(C(=O)Nc4cccc(Cl)c4C)C3)ccc21 (stereo unspecified)	none (no result: Sfp inh, PLK1 PBD block)
Cc1cc2c(s1)c1cnn(Cc3cccc(F)c3F)c(=O)c1n2C	none (no result: Sfp inh, PLK1 PBD block, BAZ2B inh, G9a block, HP1b binding inh)
O=C(Nc1ccc(Cl)cc1)N1CCSC1=NCc1ccccc1	none
COC(=O)c1cnc2c(C(F)(F)F)cccc2c1OC	none
CC(=O)C1=C(C)NC2=C(C(=O)c3ccccc32)C1c1ccccc1 (stereo unspecified)	JMJD2A Tudor inconclusive, BAZ2B inh inconclusive, G9a block inconclusive, HP1b binding inh inconclusive
